From PubChem BioAssay
The source made the active and inactive calls.

Experiments:
[1] = optical density shifts of acrAB sulA E. coli – strain DRC41, OD650, 48 h, E. coli filamentation inducer project, primary screen (AID 1152); settings: higher = more signal, called active from +8 up or from −8 down;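 also: E. coli MC1000 strain DRC41 lacking acrAB efflux pump and sulA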
[2] = probe aLefty1 binding on compound microarray – biochemical, small-molecule microarray, 635/667 nm fluorescence, primary screen (AID 1153); settings: higher = more signal;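 also: score merges spot fluorescence with signal-to-noise ratio from the scanned slide images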
[3] = plasmodial surface anion channel blockers, osmotic lysis – cell-based, P. falciparum Indochina, OD700, 1 h, primary screen (AID 1154); settings: P. falciparum Indochina infected RBC osmotic lysis, higher = more signal, called active from +8 up or from −8 down
[4] = plasmodial surface anion channel blockers, osmotic lysis – cell-based, P. falciparum Indochina, OD700, 2 h, primary screen (AID 1155);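 also: lysis reports solute entry through the parasite surface anion channel PSAC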; settings: P. falciparum Indochina infected erythrocytes, higher = more signal, called active from +8 up or from −8 down
[5] = changes in parasitized red cell lysis, either direction – P. falciparum Indochina, OD700, 3 h, PSAC antagonist project, primary screen (AID 1156); settings: P. falciparum-infected erythrocytes, osmotic lysis, higher = more signal, called active from +8 up or from −8 down
[6] = plasmodial surface anion channel blockers, osmotic lysis – cell-based, P. falciparum Indochina, OD700, 18 h, primary screen (AID 1157); settings: P. falciparum Indochina infected erythrocytes, osmotic lysis OD700, 18 h; higher = more signal, called active from +8 up or from −8 down
[7] = S6 kinase pathway phospho-S6 level changes – cell-based, A549, cytoblot, luminescence, serum-stimulated, primary screen (AID 1158); settings: 5 h, higher = more signal;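 also: serum-stimulated A549 lung adenocarcinoma cells; signal is phosphorylated S6 detected by cytoblot immunostaining with HRP secondary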
[8] = molecular target: NADPH oxidase 2 (Homo sapiens) (UniProt P04839); test: compounds shifting NOX2 Amplex Red fluorescence – cell-based, HEK293-NOX2, PMA-stimulated, NOX inhibitor project, primary screen (AID 1159); settings: 45 min, higher = more signal, called active from +8 up or from −8 down; also: test concentration not given here
Sequence of NADPH oxidase 2 (Homo sapiens) (P04839 whole entry, looked up): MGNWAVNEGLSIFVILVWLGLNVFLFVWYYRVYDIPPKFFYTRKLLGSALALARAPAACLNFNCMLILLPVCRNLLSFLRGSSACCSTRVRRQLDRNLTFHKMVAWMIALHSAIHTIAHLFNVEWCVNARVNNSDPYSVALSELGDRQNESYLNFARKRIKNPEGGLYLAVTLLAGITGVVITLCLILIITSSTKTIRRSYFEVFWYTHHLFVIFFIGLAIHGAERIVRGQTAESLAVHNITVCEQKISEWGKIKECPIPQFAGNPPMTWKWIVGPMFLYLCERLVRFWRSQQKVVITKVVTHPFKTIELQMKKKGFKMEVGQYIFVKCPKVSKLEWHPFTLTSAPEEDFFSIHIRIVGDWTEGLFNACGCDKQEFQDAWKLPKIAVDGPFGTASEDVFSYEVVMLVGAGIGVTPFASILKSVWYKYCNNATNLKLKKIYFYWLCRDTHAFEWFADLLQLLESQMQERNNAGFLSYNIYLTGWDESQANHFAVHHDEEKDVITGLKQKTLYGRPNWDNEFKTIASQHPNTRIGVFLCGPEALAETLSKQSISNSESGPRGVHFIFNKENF

[9] = molecular target: NADPH oxidase 4 (Homo sapiens) (UniProt Q9NPH5); test: compounds shifting NOX4 Amplex Red fluorescence – cell-based, HEK293-NOX4, tetracycline-induced, NOX inhibitor project, primary screen (AID 1160); settings: HEK293-NOX4, Amplex Red H2O2 fluorescence, 45 min; higher = more signal, called active from +8 up or from −8 down
Sequence of NADPH oxidase 4 (Homo sapiens) (Q9NPH5 whole entry, looked up): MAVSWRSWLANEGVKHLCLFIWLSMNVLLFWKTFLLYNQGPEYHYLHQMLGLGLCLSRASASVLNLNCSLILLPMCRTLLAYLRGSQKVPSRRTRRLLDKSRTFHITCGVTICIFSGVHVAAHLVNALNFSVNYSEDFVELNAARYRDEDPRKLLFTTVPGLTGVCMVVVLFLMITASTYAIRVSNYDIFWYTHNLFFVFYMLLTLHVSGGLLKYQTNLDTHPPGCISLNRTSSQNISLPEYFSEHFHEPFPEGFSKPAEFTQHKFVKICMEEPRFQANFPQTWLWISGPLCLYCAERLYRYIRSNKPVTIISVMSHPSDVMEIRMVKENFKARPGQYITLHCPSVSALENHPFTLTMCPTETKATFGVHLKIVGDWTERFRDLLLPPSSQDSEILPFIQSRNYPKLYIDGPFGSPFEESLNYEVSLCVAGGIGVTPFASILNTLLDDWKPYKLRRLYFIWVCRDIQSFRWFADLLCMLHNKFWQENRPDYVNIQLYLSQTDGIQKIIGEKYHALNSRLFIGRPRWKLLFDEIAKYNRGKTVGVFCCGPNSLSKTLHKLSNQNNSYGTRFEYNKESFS

[10] = molecular target: NADPH oxidase 5 (Homo sapiens) (UniProt Q96PH1); test: compounds shifting NOX5 Amplex Red fluorescence – cell-based, HEK293-NOX5, NOX inhibitor project, primary screen (AID 1161); settings: HEK293-NOX5, ionomycin, 45 min, higher = more signal
Sequence of NADPH oxidase 5 (Homo sapiens) (Q96PH1 whole entry, looked up): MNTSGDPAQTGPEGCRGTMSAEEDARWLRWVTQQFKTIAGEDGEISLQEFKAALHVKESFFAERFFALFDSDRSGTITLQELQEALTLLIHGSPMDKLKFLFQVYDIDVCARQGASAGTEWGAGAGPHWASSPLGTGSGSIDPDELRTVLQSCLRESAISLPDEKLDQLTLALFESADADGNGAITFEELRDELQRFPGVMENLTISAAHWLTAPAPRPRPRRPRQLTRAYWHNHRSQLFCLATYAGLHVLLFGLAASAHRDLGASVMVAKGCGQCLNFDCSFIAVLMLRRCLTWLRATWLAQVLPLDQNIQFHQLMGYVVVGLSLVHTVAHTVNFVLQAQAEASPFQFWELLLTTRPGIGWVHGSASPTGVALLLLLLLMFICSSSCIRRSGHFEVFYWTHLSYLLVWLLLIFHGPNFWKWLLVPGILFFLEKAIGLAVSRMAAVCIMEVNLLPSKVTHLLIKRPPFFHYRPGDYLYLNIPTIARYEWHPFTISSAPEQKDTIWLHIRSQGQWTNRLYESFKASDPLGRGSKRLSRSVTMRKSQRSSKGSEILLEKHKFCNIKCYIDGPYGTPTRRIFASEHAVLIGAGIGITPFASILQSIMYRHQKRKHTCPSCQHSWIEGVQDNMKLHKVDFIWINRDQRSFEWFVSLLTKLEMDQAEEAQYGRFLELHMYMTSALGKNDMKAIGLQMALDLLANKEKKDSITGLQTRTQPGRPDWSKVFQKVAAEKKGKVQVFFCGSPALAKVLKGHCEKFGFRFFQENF

[11] = compound effects on lung adenocarcinoma cell viability – A549, calcein-AM fluorescence, 48 h, basal, profiling panel (AID 1162); settings: higher = more signal; also: test concentration not given here
[12] = compound effects on differentiated 3T3-L1 adipocyte viability – cell-based, 3T3-L1 adipocytes, calcein-AM fluorescence, 48 h, basal, profiling panel (AID 1163); settings: 3T3-L1 adipocytes viability, higher = more signal; also: test concentration not given here
[13] = compound effects on hepatocellular carcinoma cell viability – HepG2, calcein-AM fluorescence, 48 h, basal, profiling panel (AID 1164); settings: higher = more signal; also: test concentration not given here
[14] = compound effects on multiple myeloma cell viability – MM1S, calcein-AM fluorescence, 48 h, basal, profiling panel (AID 1165); settings: higher = more signal;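 also: viability of MM1S multiple myeloma cells under basal unstimulated conditions; test concentration not given here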
[15] = calcein-AM signal in unstimulated myeloma cells – cell-based, calcein-AM fluorescence, 48 h, PK04 Diversity Set, profiling panel (AID 1166); settings: RPMI8226 myeloma viability, higher = more signal;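 also: cells grown under basal conditions without added stimulus; test concentration not given here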
[16] = JC-1 mitochondrial signal, unstimulated HepG2 cells – cell-based, JC-1 fluorescence, 24 h, 100 nL compound, profiling panel (AID 1167); settings: HepG2 mitochondrial potential, higher = more signal; also: test concentration not given here
[17] = JC-1 mitochondrial signal, unstimulated adipocytes – cell-based, JC-1 fluorescence, 3T3-L1 adipocytes, 24 h, 100 nL compound, profiling panel (AID 1168); settings: JC-1 mitochondrial fluorescence, higher = more signal, called active from +8 up or from −8 down; also: test concentration not given here
[18] = JC-1 mitochondrial signal, unstimulated myeloma cells – cell-based, JC-1 fluorescence, RPMI8226, 24 h, 100 nL compound, profiling panel (AID 1169); settings: JC-1 mitochondrial potential fluorescence, higher = more signal; also: test concentration not given here
[19] = JC-1 mitochondrial signal, unstimulated MM1S myeloma – cell-based, JC-1 fluorescence, 24 h, 100 nL compound, profiling panel (AID 1170); settings: MM1S mitochondrial potential, higher = more signal; also: test concentration not given here
[20] = resazurin metabolic signal in A549 cells – cell-based, resazurin fluorescence, 24 h, PK04 Diversity Set, profiling panel (AID 1171); settings: A549 viability, higher = more signal, called active from +8 up or from −8 down; also: test concentration not given here

Compound	z-score [1]	composite z-score [2]	z-score [3]	z-score [4]	z-score [5]	z-score [6]	z-score [7]	z-score [8]	z-score [9]	z-score [10]	z-score [11]	z-score [12]	z-score [13]	z-score [14]	z-score [15]	z-score [16]	z-score [17]	z-score [18]	z-score [19]	z-score [20]
C=CCC(OC(C)=O)[C@@H]1[C@@H](N(Cc2ccc(-c3ccccc3)cc2)C(=O)Cc2ccc(F)cc2)c2cc(OCCCO)ccc2N1C(=O)c1ccc2ccccc2c1 (stereo not given in full)	0.185 (inactive)	0.193	-0.0408 (inactive)	0.345 (inactive)	-0.348 (inactive)	0.703 (inactive)	-0.0772	0.719 (inactive)	0.587 (inactive)	1.82	0.444	0.0021	0.278	-0.895	-0.344	1.61	-0.413 (inactive)	-0.192	0.769	0.799 (inactive)
O=C1NC(=O)C2C1C=CC(C(O)C=Cc1ccc([N+](=O)[O-])cc1)N2Nc1ccc(Cl)cc1Cl (stereo not given)	-2.11 (inactive)	0.501	10.1 (active)	2.46 (inactive)	2.09 (inactive)	1.66 (inactive)	-1	-0.82 (inactive)	-6 (inactive)	-1.45	-0.352	-0.122	-0.3	-1.47	-1.4	-0.5	-0.726 (inactive)	-1.02	-0.873	-0.428 (inactive)
CCOC(=O)C1=CC[C@@H](c2ccccc2)N(S(=O)(=O)c2ccc(C)cc2)[C@H]1c1ccc(CC)cc1	-0.688 (inactive)	0.166	0.874 (inactive)	0.991 (inactive)	-0.862 (inactive)	0.361 (inactive)	-0.253	0.711 (inactive)	0.029 (inactive)	0.46	-0.516	-0.932	-0.217	0.677	0.0825	5.94	-0.149 (inactive)	-0.27	-1.84	1.48 (inactive)
CN1C(=O)C2C=CC(C(O)C=Cc3ccc([N+](=O)[O-])cc3)N(Nc3ccccc3)C2C1=O (stereo not given)	-1.84 (inactive)	-0.139	6.52 (inactive)	1.48 (inactive)	0.86 (inactive)	1.32 (inactive)	-1.05	-1.57 (inactive)	-3.82 (inactive)	-2.44	-0.598	-1.6	-0.432	-0.655	-0.997	-1.53	-1.48 (inactive)	-0.634	-0.681	-0.408 (inactive)
O=C1C2C=CC(C(O)c3ccc(-c4ccccc4)s3)N(Nc3ccccc3)C2C(=O)N1c1ccccc1 (stereo not given)	-0.517 (inactive)	0.591	8.45 (active)	2.11 (inactive)	0.214 (inactive)	1.1 (inactive)	-0.505	-0.986 (inactive)	-3.23 (inactive)	-0.493	-0.574	-1.35	0.128	-0.338	-1.45	-1.75	0.0226 (inactive)	0.054	-0.271	0.0364 (inactive)
COCCOC(=O)N1C(=O)[C@@]2(c3ccccc31)[C@H](C(N)=O)[C@H]1C(=O)O[C@H](c3ccccc3)[C@H](c3ccccc3)N1[C@@H]2c1ccc(O)cc1	0.912 (inactive)	-0.649	0.658 (inactive)	-1.28 (inactive)	-0.142 (inactive)	-2.25 (inactive)	2.74	-0.339 (inactive)	-0.637 (inactive)	-0.534	0.75	-0.0824	1.51	0.84	0.248	-0.244	0.571 (inactive)	-0.795	0.119	-1.37 (inactive)
CC(=O)Nc1cc(Br)ccc1C(=O)NCc1ccccc1	-0.813 (inactive)	-0.0929	3.88 (inactive)	0.423 (inactive)	0.0319 (inactive)	0.229 (inactive)	-0.283	-0.714 (inactive)	-0.427 (inactive)	-0.393	-0.196	0.814	-0.0731	-0.0267	0.0237	-0.56	-0.907 (inactive)	0.782	1.25	0.14 (inactive)
O=C(CS)NCCCCCNC(=O)[C@@H]1C[C@@H]2C(=O)NCC(=O)N2[C@@H]1c1cccc(OCCO)c1	3.02 (inactive)	0.269	2.11 (inactive)	0.151 (inactive)	-1.32 (inactive)	-1.85 (inactive)	1.86	1.52 (inactive)	1.06 (inactive)	1.49	0.686	0.45	0.938	0.231	0.842	1.85	-0.102 (inactive)	-0.738	-0.249	-0.696 (inactive)
C=CC[C@]1(C(=O)NCc2ccccc2)N=C(c2ccc(OCCCO)cc2)O[C@H]1c1ccccc1CN=[N+]=[N-]	-1.21 (inactive)	0.0556	19.7 (active)	2.93 (inactive)	3.16 (inactive)	0.986 (inactive)	-0.387	-0.302 (inactive)	0.617 (inactive)	-0.656	-0.774	0.0129	0.22	-1.28	-1.81	0.24	-0.889 (inactive)	-0.787	0.407	0.668 (inactive)
CCOC(=O)C1=CCC(c2ccc(F)cc2)N(S(=O)(=O)c2ccc(C)cc2)C1 (stereo not given)	-1 (inactive)	-0.147	1.44 (inactive)	0.952 (inactive)	-0.421 (inactive)	0.363 (inactive)	-0.566	0.396 (inactive)	-0.0222 (inactive)	0.315	-1.02	-1.12	-0.444	-0.434	-1.5	-0.717	-1.01 (inactive)	0.641	-1.66	-0.0491 (inactive)
CCCCC(=C=CC[C@@H](O)c1cccc(OCCO)c1)C[C@@H](O)c1ccccn1	0.158 (inactive)	-0.147	14 (active)	1.33 (inactive)	0.375 (inactive)	0.504 (inactive)	-0.0848	-1.68 (inactive)	-0.544 (inactive)	-1.46	-0.0385	0.317	0.175	0.225	0.427	-0.667	0.316 (inactive)	0.907	-0.578	0.764 (inactive)
O=C(NCc1ccccc1)[C@@H]1c2ccccc2C(=O)N(C2Cc3ccccc3C2)[C@H]1c1ccc(CO)cc1	-1.25 (inactive)	0.315	3.46 (inactive)	-0.627 (inactive)	-0.0549 (inactive)	0.353 (inactive)	-0.543	-0.0422 (inactive)	-1.3 (inactive)	-1.41	0.365	0.363	0.291	0.0344	-1.3	1.52	-0.508 (inactive)	0.0926	0.458	0.791 (inactive)
CN(C)CCCC[C@@H]1NC(=O)[C@H]2C[C@@H](C(=O)NCCCCCN)[C@@H](c3cccc(OCCO)c3)N2C1=O	0.675 (inactive)	1.28	1.9 (inactive)	0.112 (inactive)	-1.16 (inactive)	0.129 (inactive)	0.204	0.653 (inactive)	0.222 (inactive)	1.52	0.227	0.167	-0.42	-1.44	0.537	1.28	1.18 (inactive)	0.51	1.26	0.123 (inactive)
O=C1[C@H]2C=C(Br)[C@H](C[C@@H]2OCCCCCCO)[C@@]12CO2	-1.69 (inactive)	-0.101	1.53 (inactive)	0.318 (inactive)	1.2 (inactive)	0.501 (inactive)	-0.276	0.486 (inactive)	0.633 (inactive)	-0.292	-0.141	-0.572	-0.339	-1.04	0.206	-1.59	-0.253 (inactive)	-0.601	-0.0629	-0.247 (inactive)
Cc1ccc([C@H]2C(C(=O)O)=CCN2S(=O)(=O)c2ccc(C)cc2)cc1	-0.813 (inactive)	-0.0308	1.48 (inactive)	0.495 (inactive)	0.164 (inactive)	0.291 (inactive)	-0.579	0.441 (inactive)	-0.84 (inactive)	-1.62	-0.261	-0.456	-0.577	-0.458	-0.922	-1.39	-0.521 (inactive)	0.284	-0.0534	-0.29 (inactive)
COc1ccc([Si](C)(C)[C@H]2[C@H](CC(=O)N3CCC[C@H]3CO)O[C@@]3(C(=O)N(Cc4cccc(N5CCOC5=O)c4)c4ccccc43)[C@@H]2C)cc1	1.18 (inactive)	-0.017	4.76 (inactive)	1.13 (inactive)	0.618 (inactive)	0.722 (inactive)	0.305	1.73 (inactive)	1.76 (inactive)	4.67	-0.0923	0.1	-0.0734	-2.19	-3	2.76	-0.0541 (inactive)	-0.952	-0.0702	0.299 (inactive)
O=C1OCC=C[C@H]2OC34C=CCN(Cn5nnc6ccccc65)C(=O)[C@H]3N(CCCCCO)C(=O)[C@@H]4[C@@H]12 (stereo not given in full)	0.911 (inactive)	-0.418	0.896 (inactive)	0.212 (inactive)	1.11 (inactive)	0.383 (inactive)	-0.433	1.95 (inactive)	0.223 (inactive)	1.32	-0.382	0.188	-0.609	0.823	0.903	-0.0737	-0.135 (inactive)	0.205	0.183	-0.301 (inactive)
CCCC[C@@H]1C[C@H]1[C@@H](NC(=O)c1cccnc1)c1ccc(Cl)cc1	-3.66 (inactive)	-0.321	2.29 (inactive)	1.51 (inactive)	0.395 (inactive)	1.03 (inactive)	0.348	-0.56 (inactive)	-1.3 (inactive)	0.715	-1.01	-1.38	-0.114	-2.05	-3.56	1.06	-0.307 (inactive)	-0.249	-1.62	1.56 (inactive)
